# Assays:
# Assay in all cases: pooled miR-30 sensor sort-seq; sequence = guide strand
# Conditions in all cases: shRNA
# LASS1 = target: LASS1
# LASP1 = target: LASP1
# LCN1 = target: LCN1
# LARP1B = target: LARP1B
# LCE2C = target: LCE2C
# LIMK2 = target: LIMK2
# LIN54 = target: LIN54
# LINGO4 = target: LINGO4
# LIN7C = target: LIN7C
# LIPA = target: LIPA
# LONP1 = target: LONP1
# LRDD = target: LRDD
# LRRC15 = target: LRRC15
# LTA4H = target: LTA4H
# MAN1C1 = target: MAN1C1
# MCM6 = target: MCM6
# MEPCE = target: MEPCE
# MLL = target: MLL
# MKNK2 = target: MKNK2
# MIS12 = target: MIS12
# MMADHC = target: MMADHC
# Note: reference of the scale not given here.
sequence,measurement,setting,value
TTGAAGAAGAAGTAGAAGGGGA,sensor-assay potency score (higher = more potent),LASS1,0.612
TTGTAGCGCACCTGACTCTGGA,sensor-assay potency score (higher = more potent),LASP1,-0.666
TTGGCTTCCAGGTTGCCCCCTT,sensor-assay potency score (higher = more potent),LCN1,-0.189
TAGCGTAGCGTAGATGGAGTGG,sensor-assay potency score (higher = more potent),LASS1,-0.207
TAGACTGTGTCTTAGATTGAGA,sensor-assay potency score (higher = more potent),LARP1B,-0.454
TTCAGTGTCATCTTGCAGGTCT,sensor-assay potency score (higher = more potent),LASP1,0.744
TGTCCATGTATAGCGTAGCGTA,sensor-assay potency score (higher = more potent),LASS1,-1.61
TTCACTCTCACAGCAGTCGGGG,sensor-assay potency score (higher = more potent),LCE2C,-0.831
TAGAGGCGGAACCAGAACCAGC,sensor-assay potency score (higher = more potent),LASS1,-1.74
TTGAAGTAAATGTTGAGCTTGG,sensor-assay potency score (higher = more potent),LASS1,0.853
AGACTGCAGGGAAACATGGAGC,sensor-assay potency score (higher = more potent),LCE2C,-2.06
CACAGCAAGAAGAGACTGCAGG,sensor-assay potency score (higher = more potent),LCE2C,-2.53
TATTTTATATTACTGATCTGGT,sensor-assay potency score (higher = more potent),LASP1,-0.425
TGGTCCTTCACGTGCGACCTGA,sensor-assay potency score (higher = more potent),LCN1,-1.44
ATGTTCAGTGTCATCTTGCAGG,sensor-assay potency score (higher = more potent),LASP1,-1.2
TTTATTGAAGTGATCTCTGAGG,sensor-assay potency score (higher = more potent),LARP1B,-0.332
TTTATGCCAGAACTTATCCAGA,sensor-assay potency score (higher = more potent),LASP1,-1.03
AGCAAGAAGAGACTGCAGGGAA,sensor-assay potency score (higher = more potent),LCE2C,-0.624
TATAGCGTAGCGTAGATGGAGT,sensor-assay potency score (higher = more potent),LASS1,-0.396
TAGAAGAGAAACTTCCAAGCGC,sensor-assay potency score (higher = more potent),LASS1,0.296
TCGTAGAAGACAGATGGTGGGT,sensor-assay potency score (higher = more potent),LASS1,-0.363
TGTTCTTGGGGTCTCTGCCCAC,sensor-assay potency score (higher = more potent),LCN1,-1.02
ACACTTGGGAGGACACTTGGGA,sensor-assay potency score (higher = more potent),LCE2C,0.0104
TAGGCACTGTAGCTCCAGCTGC,sensor-assay potency score (higher = more potent),LASS1,-1.01
AAACTTCCAAGCGCTCTCGGGC,sensor-assay potency score (higher = more potent),LASS1,-0.904
TGACACATCCTGAATCTCCTCG,sensor-assay potency score (higher = more potent),LCN1,1.02
TTATATTACTGATCTGGTCCTG,sensor-assay potency score (higher = more potent),LASP1,0.57
TCAGGGAGCAGCCACCAGCCCC,sensor-assay potency score (higher = more potent),LCE2C,-1.78
TACGCTGAAACCTTTGCCCTTG,sensor-assay potency score (higher = more potent),LASP1,0.0341
TTGCAGTAGGGCTTCTTCTCGT,sensor-assay potency score (higher = more potent),LASP1,-0.401
TTCATCTCAGGGAACTCCCTGT,sensor-assay potency score (higher = more potent),LCN1,0.622
TTCATGTTCAGTGTCATCTTGC,sensor-assay potency score (higher = more potent),LASP1,0.197
CTGCAGGGAAACATGGAGCTGG,sensor-assay potency score (higher = more potent),LCE2C,-1.34
TACACGATCTTGCCGCACCGGG,sensor-assay potency score (higher = more potent),LASP1,-1.34
TGGAGCAGCATGACCACCGAGT,sensor-assay potency score (higher = more potent),LASS1,-1.27
TCACTCTCACAGCAGTCGGGGC,sensor-assay potency score (higher = more potent),LCE2C,-1.13
TGGTGGCTCAGGGAGCAGCCAC,sensor-assay potency score (higher = more potent),LCE2C,-2.45
TATATTACTGATCTGGTCCTGG,sensor-assay potency score (higher = more potent),LASP1,0.21
TAGTCGGTGCCAAACAGCAGGT,sensor-assay potency score (higher = more potent),LASS1,-1.18
TTTTATATTACTGATCTGGTCC,sensor-assay potency score (higher = more potent),LASP1,-0.194
TCGTTGACAGTCCTGTACCATA,sensor-assay potency score (higher = more potent),LIMK2,-1.6
TAGTCTTTTAAAATCATTGAAT,sensor-assay potency score (higher = more potent),LIN54,-0.779
TTTACAAGCAAAACATTCGTAA,sensor-assay potency score (higher = more potent),LIN54,-0.274
TTAGTAAGTACTACACAGGAAG,sensor-assay potency score (higher = more potent),LIN54,-0.992
TCTAGGACCCTTACTCTCCCAG,sensor-assay potency score (higher = more potent),LINGO4,-0.898
TTTTCTTACAATCATTGGCATT,sensor-assay potency score (higher = more potent),LIN7C,-1.46
TTCACTTTGAAGGACTCTTTGC,sensor-assay potency score (higher = more potent),LIN7C,-0.329
ATCTAGGAAGAGAACAATCTGG,sensor-assay potency score (higher = more potent),LINGO4,-0.599
TTGCTCTACAAATATCTCTCTC,sensor-assay potency score (higher = more potent),LIN7C,-0.491
TTTCTTTCGTCCACACACTTGA,sensor-assay potency score (higher = more potent),LIMK2,0.0479
TTAACAAGCATTGTACTGTTAG,sensor-assay potency score (higher = more potent),LIPA,-0.745
TTATCTGCCACATCCAGGAGGT,sensor-assay potency score (higher = more potent),LINGO4,-0.12
ATCTGCTGTGAATAGCTGCTGG,sensor-assay potency score (higher = more potent),LIMK2,-0.683
TAAACATACTAGATTGAGGTGC,sensor-assay potency score (higher = more potent),LIN54,-0.0512
TGTGATGTTTGACCCGACCTTT,sensor-assay potency score (higher = more potent),LINGO4,-0.94
ATGAACTTGAGCACATTGGGGT,sensor-assay potency score (higher = more potent),LIMK2,-0.105
TTTTGGTAGCTCAACAACTCGA,sensor-assay potency score (higher = more potent),LIN7C,-0.544
TTTGACCCGACCTTTGCCCTTG,sensor-assay potency score (higher = more potent),LINGO4,-0.241
TACAACTATAGAGTCCTTGTAG,sensor-assay potency score (higher = more potent),LIN54,0.323
TAGCTCCTGGAGCCGCACCAGG,sensor-assay potency score (higher = more potent),LINGO4,-1.44
TTGCCAGACAGCCTCAAGGTGA,sensor-assay potency score (higher = more potent),LINGO4,-1.39
TTTTAAGACATCCTGATCGTTT,sensor-assay potency score (higher = more potent),LIN54,-0.141
TACAATTTCAAACACAGTGATT,sensor-assay potency score (higher = more potent),LIN54,-0.963
TTCTGAGATCTCCTCTTCCTGG,sensor-assay potency score (higher = more potent),LIMK2,-0.852
TTGTCTGTCCTGTAACTGCTTT,sensor-assay potency score (higher = more potent),LIN54,-0.449
TTCCACCTGGATGACTTCCAGC,sensor-assay potency score (higher = more potent),LINGO4,-1.16
TTGACTATGCACCTGCTGCAGG,sensor-assay potency score (higher = more potent),LIPA,-0.688
ATATCCAGTTCTCTAAGCCTTA,sensor-assay potency score (higher = more potent),LINGO4,-0.907
TTGTCCAACTTGATGAGGCAGT,sensor-assay potency score (higher = more potent),LIMK2,-0.14
TAGCTGAGGTCCAATTCCTGGA,sensor-assay potency score (higher = more potent),LINGO4,-0.789
TTATGTAACATTCTGTCTGCAG,sensor-assay potency score (higher = more potent),LIN54,0.565
TAGCGTTCGCTCTCACTTCAGG,sensor-assay potency score (higher = more potent),LIN7C,-0.712
TTTCTTTAAAAGATAGTCCTTT,sensor-assay potency score (higher = more potent),LIN54,0.288
TTTCTTCTAAGACTTTGGGTGT,sensor-assay potency score (higher = more potent),LIN7C,-0.276
TTGAGAGCTGGTTGTAGCTGAG,sensor-assay potency score (higher = more potent),LINGO4,-0.0336
TAACCTTTCCTTGTGCGGCTTT,sensor-assay potency score (higher = more potent),LIN7C,0.0216
TCTATCAGCAATTCCACCTGGA,sensor-assay potency score (higher = more potent),LIN7C,1.09
TCTACAAATATCTCTCTCCAGC,sensor-assay potency score (higher = more potent),LIN7C,-1.02
TGAGGTGGTACAGTGCTTGGAA,sensor-assay potency score (higher = more potent),LINGO4,0.431
TAATATTGAATCCAAGGCCCTC,sensor-assay potency score (higher = more potent),LIN7C,-0.834
TTCAAGGCAATGATGTCCCGGA,sensor-assay potency score (higher = more potent),LONP1,-0.021
TACAGGTCCAAGCTCAGCCGGT,sensor-assay potency score (higher = more potent),LRDD,-1.52
AATCCTCTGAAGCATCTCCTGC,sensor-assay potency score (higher = more potent),LRDD,-1.15
TTCTTGCAGCAGCAACAGCCGA,sensor-assay potency score (higher = more potent),LRRC15,-1.7
TGTAACTTTGTCTTTCTCCAAG,sensor-assay potency score (higher = more potent),LTA4H,-0.956
TTGTCCATTGATCACTACTTTT,sensor-assay potency score (higher = more potent),LTA4H,-1.71
TAGAAAGAAGCTCTGCTGCTTG,sensor-assay potency score (higher = more potent),MAN1C1,0.252
TAGAACATGATCATAGTGTGTG,sensor-assay potency score (higher = more potent),MCM6,0.881
TAGTAGTTCTTGTAGATCGTTT,sensor-assay potency score (higher = more potent),MEPCE,-0.407
TTTGCTTAGAACTATTGCCATT,sensor-assay potency score (higher = more potent),MLL,-1.46
TAGATGCTAGCCTCCTCGCTGA,sensor-assay potency score (higher = more potent),MKNK2,-0.602
TCTCCTTACATTTATCTTCAGG,sensor-assay potency score (higher = more potent),MIS12,-1.19
TTCTGCTTCACAATCCTCCTTA,sensor-assay potency score (higher = more potent),MLL,0.726
ATCAGCTCTAGGACGTTCCTGT,sensor-assay potency score (higher = more potent),MKNK2,-0.0446
TTTCTTGTTCAACAGGTGCATC,sensor-assay potency score (higher = more potent),MMADHC,-1.26
TATGATTCTACTTTTTGACAGG,sensor-assay potency score (higher = more potent),MIS12,-0.668
TCCAGCTCGTTGAAGTGCCGGC,sensor-assay potency score (higher = more potent),MKNK2,-1.11
TTCCTCTGCAGGACCATGGGAG,sensor-assay potency score (higher = more potent),MKNK2,-0.448
TTTTCTAAGAGCACTTCTCTTT,sensor-assay potency score (higher = more potent),MMADHC,-0.6
TTGTGTTACAGTCAGAATCATT,sensor-assay potency score (higher = more potent),MMADHC,-1.32
TGATGCAGGTCTGCACTCGGGC,sensor-assay potency score (higher = more potent),MKNK2,-1.01
TTTCACTTGATAAAGGTTCTGC,sensor-assay potency score (higher = more potent),MMADHC,0.549
TTTGTTATGCAGAAAGTCCAAG,sensor-assay potency score (higher = more potent),MKNK2,-0.811
TTCTGTTGTAGGCAGCTGCTGA,sensor-assay potency score (higher = more potent),MLL,-0.148
TGAAATGCAATGTAGATCCGAA,sensor-assay potency score (higher = more potent),MIS12,0.0164
TTCTTCTGTGAAGCAGTCCCAT,sensor-assay potency score (higher = more potent),MMADHC,-0.488
TAATGTTCTGTAGTTTTCTGGA,sensor-assay potency score (higher = more potent),MIS12,-0.154
TTATGCAGAAAGTCCAAGGCGC,sensor-assay potency score (higher = more potent),MKNK2,-0.181
TTCTTCACTCCAAACAGTCATA,sensor-assay potency score (higher = more potent),MMADHC,-1.24
TATCTCTGGAACTAGATCCCAT,sensor-assay potency score (higher = more potent),MLL,0.126
TTGAGTTTGATGCCGCTGCCCA,sensor-assay potency score (higher = more potent),MKNK2,-0.98
TTGGTTTGAACAGTCACTGGTA,sensor-assay potency score (higher = more potent),MIS12,0.981
TTGATGCAGGTCTGCACTCGGG,sensor-assay potency score (higher = more potent),MKNK2,-1.43
TCGGTGTAGACTCTAATCGGGC,sensor-assay potency score (higher = more potent),MLL,-1.36
TAAGACATGATCAACTACTTTG,sensor-assay potency score (higher = more potent),MLL,-0.602
TGTATTGCACACTCTACTCTGG,sensor-assay potency score (higher = more potent),MMADHC,0.407
TCAAACAGCATGTTCTGGCAGG,sensor-assay potency score (higher = more potent),MKNK2,-0.787
TAGATCCGAAGCATGCACGTTT,sensor-assay potency score (higher = more potent),MIS12,0.233
TTGAAATGCAATGTAGATCCGA,sensor-assay potency score (higher = more potent),MIS12,0.852
TAGGACGTTCCTGTGTCCCTGG,sensor-assay potency score (higher = more potent),MKNK2,0.366

# From the OligoGym collection
